Test results reported in PubChem BioAssay (Tox21).
Several values for one entry are separate records, joined by “and”; a condition that tells them apart may be missing. Equal values may be shown once. Inconclusive results are not listed. Some structures have more than one record in an assay (separate samples or runs), and their calls can disagree. Activity calls are given as the source filed them. Unless noted, the call rests on the fitted dose curve; in most records, active means well fitted curve in the direction sought with a large enough effect in the repeat runs; inconclusive means weak or mixed curves; inactive means no such curve, though single readings can be large; an effect the other way counts as inactive or inconclusive.

Legend:
[1] = qHTS assay to test for compound auto fluorescence at 535 nm (green) in HEK293 cells (AID 720680)
[2] = qHTS assay to test for compound auto fluorescence at 460 nm (blue) in HEK293 cell free culture (AID 720681)
In short: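 Compounds were added to cell-free DMEM with 10% FBS and fluorescence read directly. The blue channel used 405 nm excitation and 460 nm emission, with triamterene as the reference fluorophore.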

[3] = qHTS assay to test for compound auto fluorescence at 535 nm (green) in HEK293 cell free culture (AID 720682)
In short: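 Green-channel intensity (Ex/Em 485/535 nm) was recorded from compound-treated wells containing only DMEM with 10% FBS. Fluorescein provided the equivalency standard.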

[4] = qHTS assay to test for compound auto fluorescence at 590 nm (red) in HEK293 cell free culture (AID 720683)
In short: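 Cell-free wells of DMEM with 10% FBS received compound, and intrinsic fluorescence was read at excitation/emission 540/590 nm. Values expressed as equivalence to Rose Bengal sodium.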

[5] = qHTS assay to test for compound auto fluorescence at 590 nm (red) in HepG2 cell free culture (AID 720684)
In short: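 Compounds are added to culture medium (MEM, 10% FBS) lacking cells, then fluorescence is read at excitation 540 nm, emission 590 nm, with Rose Bengal sodium as the equivalency standard.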

[6] = qHTS assay to test for compound auto fluorescence at 460 nm (blue) in HepG2 cell free culture (AID 720685)
In short: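 Compound (23 nL) or DMSO pinned into cell-free MEM with 10% FBS; blue fluorescence read at 405/460 nm excitation/emission, expressed as auto-fluorescence equivalency to triamterene.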

[7] = qHTS assay to test for compound auto fluorescence at 535 nm (green) in HepG2 cell free culture (AID 720686)
[8] = qHTS assay to test for compound auto fluorescence at 460 nm (blue) in HepG2 cells (AID 720687)
In short: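 HepG2 cells in MEM with 10% FBS, attached overnight at 37 C, were exposed to compound or DMSO for 1 hr at 37 C, 5% CO2. Blue fluorescence was read at 405/460 nm, with triamterene as reference fluorophore.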

[9] = target: Glucocorticoid receptor (Homo sapiens) (UniProt P04150); experiment: qHTS assay to identify small molecule agonists of the glucocorticoid receptor (GR) signaling pathway (AID 720691; active means well fitted activation curve with a large enough effect in the signal ratio in the repeat runs, not every such curve was filed as active; the % refers to the signal ratio)
Glucocorticoid receptor (Homo sapiens), sequence (P04150 whole entry, looked up): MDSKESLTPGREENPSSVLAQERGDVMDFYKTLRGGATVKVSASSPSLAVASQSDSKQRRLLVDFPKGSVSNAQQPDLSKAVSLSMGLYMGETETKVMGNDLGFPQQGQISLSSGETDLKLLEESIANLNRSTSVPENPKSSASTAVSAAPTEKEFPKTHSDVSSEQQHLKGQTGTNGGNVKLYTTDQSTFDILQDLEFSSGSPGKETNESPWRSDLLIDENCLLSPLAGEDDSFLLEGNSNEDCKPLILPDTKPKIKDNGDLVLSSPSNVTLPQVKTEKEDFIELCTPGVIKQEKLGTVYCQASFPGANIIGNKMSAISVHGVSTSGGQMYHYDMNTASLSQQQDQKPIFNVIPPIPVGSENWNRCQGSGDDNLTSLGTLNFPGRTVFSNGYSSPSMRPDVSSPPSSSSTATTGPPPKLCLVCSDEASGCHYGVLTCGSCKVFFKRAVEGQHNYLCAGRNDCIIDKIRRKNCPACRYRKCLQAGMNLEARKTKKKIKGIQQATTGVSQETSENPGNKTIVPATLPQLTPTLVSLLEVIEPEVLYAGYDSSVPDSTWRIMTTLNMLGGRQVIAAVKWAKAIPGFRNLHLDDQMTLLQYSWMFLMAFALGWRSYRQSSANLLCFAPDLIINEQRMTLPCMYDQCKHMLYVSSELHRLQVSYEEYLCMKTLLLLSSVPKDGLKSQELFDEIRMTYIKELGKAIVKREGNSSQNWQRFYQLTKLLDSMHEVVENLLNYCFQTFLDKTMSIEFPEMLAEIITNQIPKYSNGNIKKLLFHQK
In short: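 Fluorescence intensity from LiveBLAzer B/G FRET substrate (2 h, room temperature) reports beta-lactamase expression driven by the glucocorticoid response element in GR-bla HeLa cells after 18 h compound exposure at 37 C.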

[10] = target: Glucocorticoid receptor (Homo sapiens) (UniProt P04150); experiment: qHTS assay to identify small molecule antagonists of the glucocorticoid receptor (GR) signaling pathway (AID 720692; active means well fitted inhibition curve with a large enough effect in the signal ratio in the repeat runs, not every such curve was filed as active; the % refers to the signal ratio)
In short: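 HeLa GR-bla cells; cmpd + dex 5 nM final, 18 h 37 C; LiveBLAzer B/G FRET substrate 2 h RT; fluorescence intensity read. Antagonist mode, qHTS.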

[11] = qHTS assay to identify small molecule antagonists of the glucocorticoid receptor (GR) signaling pathway - cell viability counter screen (AID 720693); further: nearly all actives have a fitted effect of over 55% in size; further: potency means the concentration at half of the fitted maximal effect
[12] = qHTS assay to identify small molecule antagonists of the androgen receptor (AR) signaling pathway - cell viability counter screen (AID 743033; further: nearly all actives have a fitted effect of over 45% in size)
[13] = target: Androgen receptor (Homo sapiens) (UniProt P10275); experiment: qHTS assay to identify small molecule antagonists of the androgen receptor (AR) signaling pathway (AID 743035; active means well fitted inhibition curve with a large enough effect in the signal ratio in the repeat runs, not every such curve was filed as active; the % refers to the signal ratio)
Androgen receptor (Homo sapiens), sequence (P10275 whole entry, looked up): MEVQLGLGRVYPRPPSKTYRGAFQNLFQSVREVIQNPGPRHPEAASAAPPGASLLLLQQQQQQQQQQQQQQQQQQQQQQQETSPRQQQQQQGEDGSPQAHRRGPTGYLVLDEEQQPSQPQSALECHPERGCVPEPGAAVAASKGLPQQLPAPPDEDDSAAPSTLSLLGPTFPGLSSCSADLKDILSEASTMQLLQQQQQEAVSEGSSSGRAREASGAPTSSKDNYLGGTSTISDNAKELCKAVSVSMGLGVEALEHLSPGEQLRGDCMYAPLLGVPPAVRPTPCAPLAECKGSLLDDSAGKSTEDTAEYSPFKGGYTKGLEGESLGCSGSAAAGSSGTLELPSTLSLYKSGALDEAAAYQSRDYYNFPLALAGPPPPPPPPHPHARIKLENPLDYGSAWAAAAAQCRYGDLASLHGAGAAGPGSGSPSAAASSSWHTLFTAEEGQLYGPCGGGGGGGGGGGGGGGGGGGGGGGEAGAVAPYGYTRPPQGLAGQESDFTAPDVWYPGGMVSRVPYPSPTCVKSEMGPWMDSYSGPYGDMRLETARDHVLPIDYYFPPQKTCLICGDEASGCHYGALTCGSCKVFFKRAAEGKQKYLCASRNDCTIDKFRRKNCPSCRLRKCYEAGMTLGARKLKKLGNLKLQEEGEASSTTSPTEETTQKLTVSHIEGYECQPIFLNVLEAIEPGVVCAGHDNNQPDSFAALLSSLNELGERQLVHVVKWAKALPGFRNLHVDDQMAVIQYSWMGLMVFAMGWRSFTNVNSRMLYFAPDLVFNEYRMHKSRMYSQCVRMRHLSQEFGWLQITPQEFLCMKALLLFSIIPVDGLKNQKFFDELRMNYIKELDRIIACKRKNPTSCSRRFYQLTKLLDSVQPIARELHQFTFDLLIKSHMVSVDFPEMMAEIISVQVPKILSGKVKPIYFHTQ
In short: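 Fluorescence from a beta-lactamase FRET substrate (LiveBLAzer B/G, 2 h, room temperature) measured inhibition of R1881-stimulated signaling in GeneBLAzer AR-UAS-bla HEK293 cells exposed to compound for 16 h at 37C.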

[14] = target: Androgen receptor (Homo sapiens) (UniProt P10275); experiment: qHTS assay to identify small molecule agonists of the androgen receptor (AR) signaling pathway (AID 743036; active means well fitted activation curve with a large enough effect in the signal ratio in the repeat runs, with a control signal flat, not every such curve was filed as active; the % refers to the signal ratio)
In short: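 Cell-based FRET reporter assay: HEK293 line with a UAS-beta-lactamase construct, compounds added in DMSO, 16 h exposure at 37C, then 2 h substrate step at room temperature and fluorescence intensity read.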

[15] = target: Androgen receptor (Homo sapiens) (UniProt P10275); experiment: qHTS assay to identify small molecule agonists of the androgen receptor (AR) signaling pathway using the MDA cell line (AID 743040; further: nearly all actives have a fitted effect of over 20% in size)
In short: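 Human breast carcinoma MDA-kb2 reporter cells (MMTV-luc, AR/GR elements) were treated for 16 h at 37C in 0% CO2 following a 5 h settling period. Signal was quantified by ONE-Glo luminescence.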

[16] = qHTS assay to identify small molecule antagonists of the androgen receptor (AR) signaling pathway using the MDA cell line - cell viability counter screen (AID 743041; further: nearly all actives have a fitted effect of over 45% in size)
In short: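 Same-well cytotoxicity was assessed by CellTiter-Fluor in MDA-kb2 AR-luc cells after 16 h of compound treatment under R1881 agonism.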

[17] = qHTS assay for identifying genotoxic compounds that show differential cytotoxicity against isogenic chicken DT40 cell lines with known DNA damage response pathways - wild type cell line (AID 743012); further: nearly all actives have a fitted effect of over 60% in size; further: potency means the concentration at half of the fitted maximal effect
In short: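 Wild type DT40, 300 cells/well, ~0.5 h settle at 37 C/5% CO2; compounds in DMSO added by pintool; 40 h at 37 C/5% CO2; CellTiter-Glo, 30 min RT; luminescence.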

[18] = qHTS assay for identifying genotoxic compounds that show differential cytotoxicity against isogenic chicken DT40 cell lines with known DNA damage response pathways - Rev3 mutant cell line (AID 743014); further: nearly all actives have a fitted effect of over 55% in size; further: potency means the concentration at half of the fitted maximal effect
[19] = qHTS assay for identifying genotoxic compounds that show differential cytotoxicity against isogenic chicken DT40 cell lines with known DNA damage response pathways - Rad54/Ku70 mutant cell line (AID 743015); further: nearly all actives have a fitted effect of over 60% in size; further: potency means the concentration at half of the fitted maximal effect
[20] = target: Androgen receptor (Homo sapiens) (UniProt P10275); experiment: qHTS assay to identify small molecule antagonists of the androgen receptor (AR) signaling pathway using the MDA cell line (AID 743042; further: nearly all actives have a fitted effect of over 55% in size)
In short: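 MDA-kb2 breast carcinoma cells carrying MMTV-luciferase (AR/GR responsive) were co-treated with compounds and the agonist R1881 for 16 h at 37C. Inhibition read as ONE-Glo luminescence; CellTiter-Fluor fluorescence measured in parallel for cytotoxicity.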

Measured: Potency

CN(C)CCOC(c1ccccc1)c1ccccc1
not listed: [17] | [18] | [19] | [20]
inactive: all other assays above

O=C(O)CC(O)C(=O)O (configuration not stated)
not listed: [9] | [10] | [13] | [14] | [15] | [19] | [20]
inactive: all other assays above

CNNCc1ccc(C(=O)NC(C)C)cc1
not listed: [13] | [14] | [15] | [20]
inactive: all other assays above

O=C1NS(=O)(=O)c2ccccc21
not listed: [9] | [10] | [13] | [14] | [15] | [18] | [19] | [20]
inactive: all other assays above

CN(N=O)C(=O)N[C@@H]1[C@@H](O)[C@H](O)[C@@H](CO)O[C@@H]1O
not listed: [13] | [14] | [15] | [20]
inactive: all other assays above

CC(O)(P(=O)(O)O)P(=O)(O)O
not listed: [9] | [10] | [13] | [14] | [15] | [18] | [20]
inactive: all other assays above

O=C(Nc1ncc([N+](=O)[O-])s1)c1cccs1
active: [11] 9.52 µM | [17] 23.7 µM | [18] 29.8 µM | [19] 26.6 µM
not listed: [10] | [12] | [13] | [14] | [16]
inactive: all other assays above

CN(C)CCOC(C)(c1ccccc1)c1ccccn1 (configuration not stated)
not listed: [9] | [10] | [13] | [14] | [15] | [20]
inactive: all other assays above

O=C(O)c1ccccc1
not listed: [9] | [10] | [13] | [14] | [15] | [18] | [19] | [20]
inactive: all other assays above

O=CC(=O)c1ccccc1
not listed: [13] | [14] | [15] | [18] | [19] | [20]
inactive: all other assays above

CC(=O)CCC(=O)O
not listed: [13] | [14] | [15] | [19] | [20]
inactive: all other assays above

CC(=O)CC(c1ccccc1)c1c(O)c2ccccc2oc1=O (configuration not stated)
not listed: [9] | [10] | [13] | [14] | [15] | [18] | [20]
inactive: all other assays above

Nc1c2c(nc3ccccc13)CCCC2
inactive and 27.3 µM (active): [17] | [18]
inactive and 19.3 µM (active): [19]
not listed: [9] | [10] | [13] | [14] | [15] | [20]
inactive: all other assays above

Oc1ccccc1
not listed: [9] | [10] | [13] | [14] | [15] | [19] | [20]
inactive: all other assays above

NC1CCCCC1
54.8 µM (active) and inactive: [18]
not listed: [9] | [10] | [13] | [14] | [15] | [19] | [20]
inactive: all other assays above

Cn1c(=O)c2c(ncn2C)n(C)c1=O
not listed: [13] | [14] | [15] | [16] | [18] | [19] | [20]
inactive: all other assays above
